More than one record can exist for a structure, and the calls need not agree. The source made the active and inactive calls. How the source made its calls: active means hit-call score of the fitted dose curve at least 0.9, where 1 is the maximum; inactive means score below 0.9.
Read-out: Vascular cell adhesion molecule 1 (VCAM1), VCAM1 (gene 7412)
Assay: BSK_hDFCGF_VCAM1: BioMAP Diversity Plus: hDFCGF Assay for Vascular cell adhesion molecule 1 (VCAM1) Biomarker Activity (AID 2283065)
Details: primary human foreskin fibroblasts; actives raise or lower the signal
Experimental: BSK_hDFCGF is a cell-based, multiplexed-readout assay that uses foreskin fibroblast, a human skin primary cell, with measurements taken at 24 hours after chemical dosing in a 96-well plate.BSK_hDFCGF_VCAM1 is an assay component measured in the BSK_hDFCGF assay. It measures VCAM-1 antibody related to regulation of gene expression using ELISA technology.Data from the assay component BSK_hDFCGF_VCAM1 was analyzed into 1 assay endpoint. This assay endpoint, BSK_hDFCGF_VCAM1, was analyzed with bidirectional fitting relative to DMSO as the negative control and baseline of activity. Using a type of binding reporter, gain or loss-of-signal activity can be used to understand changes in the signaling as they relate to the gene VCAM1. Furthermore, this assay endpoint can be referred to as a primary readout, because this assay has produced multiple assay endpoints where this one serves a signaling function. To generalize the intended target to other relatable targets, this assay endpoint is annotated to the cell adhesion molecules intended target family, where the subfamily is Immunoglobulin CAM.
The levels of cell surface (or secreted, indicated by the prefix "s") biomarker endpoints were measured by ELISA. Overt cytotoxicity to cells in confluent adherent cultures (all systems other than the BT system) was assessed by measuring total protein levels using sulforhodamine B (SRB) staining in parallel cultures at the time of biomarker measurements, indicated as SRB endpoints. For proliferation assays for adherent cell types, individual cell types are cultured at sub-confluence and relative cell numbers quantified by SRB staining at time points optimized for each system (48 h: 3C and CASM3C systems; 72 h: BT and HDF3CGF systems; 96 h: SAg system). SRB was performed by staining cells with 0.1% SRB after fixation with 10% TCA and reading wells at 560 nm.Viability and proliferation of PBMC (T cells) was quantified by Alamar Blue reduction for the SAg and BT systems. For PBMC viability (referred to as PBMC Cytotoxicity within the assay endpoint names), cells were plated (75,000/well in a 96-well plate) and then chemical samples added for 1 h before addition of activators, SEB and TSST-1 (20 ng/mL final concentration each). Cells were incubated for 90 h. Then, Alamar Blue (20 uL/well) (Invitrogen, Cat DAL1100) was added for 6 h, and the plates were read with a fluorescence microplate reader at 546/580 nm (excitation/emission). For PBMC proliferation, cells were plated and activated as above but incubated for only 16 h prior to addition of Alamar Blue. Plates were read after 6 h.

| SMILES | AC50 | outcome |
| --- | --- | --- |
| COP(=S)(OC)Oc1c(Cl)cc(C)cc1Cl | 20 µM (active) |  |
| CC(=O)[O][Hg][c]1ccccc1 | 0.511 µM (active) |  |
| CCCCCCCCC(=O)NCc1ccc(O)c(OC)c1 |  | inactive |
| C[C@]12CCC(=O)C[C@@H]1CC[C@@H]1[C@@H]2CC[C@]2(C)[C@@H](O)CC[C@@H]12 |  | inactive |
| CCOC(=O)/C=C(C)/C=C/C[C@@H](C)CCCC(C)C | 20.7 µM (active) |  |
| O=C(Nc1ccc2[nH]ccc2c1)c1cc2cc(F)ccc2n1Cc1cccc(F)c1 | 2.65 µM (active) |  |
| NC(=S)Nc1ccccc1 |  | inactive |
| CCCCCCCCc1ccc(O)cc1 | 27.9 µM (active) |  |
| O=C(O)C(F)(F)C(F)(F)C(F)(F)C(F)(F)C(F)(F)C(F)(F)F |  | inactive |
| CCN1CCC2(CC1)COc1cc3c(cc12)N(C(=O)c1ccc(-c2ccc(-c4nnc(C)o4)cc2C)cc1)CC3 | 7.34 µM (active) |  |
| OCc1ccco1 |  | inactive |
| CC(=O)OC(c1ccccc1)C(Cl)(Cl)Cl (stereo not given) |  | inactive |
| O=S(=O)(c1ccc(Cl)cc1)c1ccc(Cl)cc1 | 5.32 µM (active) |  |
| BrCCBr |  | inactive |
| C=CC(=O)OCCCCCC(C)C |  | inactive |
| CC(=O)C(Cl)C(=O)N(C)C (stereo not given) |  | inactive |
| COP(=S)(OC)Oc1cc(Cl)c(Cl)cc1Cl | 25.4 µM (active) |  |
| CCOP(=S)(OCC)Oc1nc(Cl)c(Cl)cc1Cl | 7.1 µM (active) |  |
| COC[C@H](C)N(C(=O)CCl)c1c(C)csc1C |  | inactive |
| C[C@@H]1C[C@@H]([C@H](O)CC2CC(=O)NC(=O)C2)C(=O)[C@@H](C)C1 | 0.915 µM (active) |  |

| SMILES | AC50 | outcome |
| --- | --- | --- |
| COc1cc(OC)nc(NC(=O)NS(=O)(=O)c2ncccc2C(=O)N(C)C)n1 |  | inactive |
| Cc1ccccc1N |  | inactive |
| Oc1cccc2cccnc12 | 1.03 µM (active) |  |
| Nc1ccc(-c2ccc(N)c(Cl)c2)cc1Cl |  | inactive |
| COC(=O)Cc1ccccc1 |  | inactive |
| CC(C)c1ccc(CO)cc1 |  | inactive |
| C=C(C)C(=O)[O][Sn]([CH2]CCC)([CH2]CCC)[CH2]CCC | 0.148 µM (active) |  |
| COc1cc(-c2ccc(N)c(OC)c2)ccc1N | 19.2 µM (active) | inactive |
| CCOP(=S)(OCC)SCCS(=O)(=O)CC |  | inactive |
| CC(C)(C)c1cc(O)ccc1O | 3.31 µM (active) |  |
| CCC(C)(C)c1ccc(O)c(C(C)(C)CC)c1 | 9.33 µM (active) |  |
| Cn1sc(Cl)cc1=O | 23.4 µM (active) |  |
| Oc1c(I)cc(I)cc1I |  | inactive |
| CCOP(=S)(OCC)SCSP(=S)(OCC)OCC |  | inactive |
| CCSC(C)CC1CC(=O)C(C(CC)=NOC/C=C/Cl)=C(O)C1 (stereo not given) |  | inactive |
| Nc1ncc([N+](=O)[O-])s1 |  | inactive |
| ClC1=C(Cl)[C@]2(Cl)[C@H]3[C@H]([C@H]4C=C[C@H]3C4)[C@@]1(Cl)C2(Cl)Cl | 6.26 µM (active) |  |
| CCOP(=S)(OCC)Oc1ccc(S(C)=O)cc1 (stereo not given) |  | inactive |
| CC(C)(c1ccccc1)c1ccc(O)c(C(C)(C)c2ccccc2)c1 | 2.79 µM (active) |  |

Reference: PubChem BioAssay (EPA / NIEHS)
